Reference: the supplement of paper PMC10849652
The full data set covers some 7,900 targets. This sample favours those with a hit. About 0.6% of all pairs of compound and target were hits.

What was measured:
Test in all cases: log2 fold change, soluble protein after heating vs DMSO (PISA); higher = thermal stabilisation; K562 cells, 10 uM, 30 min; active = over 0.2 and 3.5 SD of the protein, either way, in both replicates (recomputed)
[1] = compound: CS(=O)(=O)c1ccc(-c2cnc(N)c(C(=O)Nc3ccccc3)n2)cc1
Procedure, shortened: (§1)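 Quantification of soluble protein used TMTpro 16plex LC-MS/MS, with channel sums equalised. Samples were the supernatant after 21,000xg for 90 min of pooled aliquots from K562 cells (2×10^6 cells/mL) treated with 10 μM compound for 30 min, heated for 3 min over 48°C-58°C, and extracted in PBS with 0.5% NP-40 at 4°C. Values, from duplicates, describe thermal stability against control samples on a log2 fold-change scale.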

crizotinib = compound: C[C@@H](Oc1cc(-c2cnn(C3CCNCC3)c2)cnc1N)c1c(Cl)ccc(F)c1Cl [crizotinib]
Procedure, shortened: as §1

[2] = compound: C[C@@H]1COCCN1C2=NC(=NC(=C2)C3(CC3)S(=O)(=O)C)C4=C5C=CNC5=CC=C4
Procedure, shortened: as §1

[3] = compound: C[C@H](C1=CC=C(C=C1)C(=O)NC2=C3C=CNC3=NC=C2)N
Procedure, shortened: as §1

duvelisib = compound: C[C@H](Nc1ncnc2nc[nH]c12)c1cc2cccc(Cl)c2c(=O)n1-c1ccccc1 [duvelisib]
Procedure, shortened: as §1

gandotinib = compound: Cc1cc(Nc2cc(CN3CCOCC3)c3nc(C)c(Cc4ccc(Cl)cc4F)n3n2)n[nH]1 [gandotinib]
Procedure, shortened: as §1

tozasertib = compound: Cc1cc(Nc2cc(N3CCN(C)CC3)nc(Sc3ccc(NC(=O)C4CC4)cc3)n2)n[nH]1 [tozasertib]
Procedure, shortened: as §1

[4] = compound: Cc1cc(SCc2sc(-c3ccc(C(F)(F)F)cc3)nc2C)ccc1OCC(=O)O
Procedure, shortened: as §1

doramapimod = compound: Cc1ccc(-n2nc(C(C)(C)C)cc2NC(=O)Nc2ccc(OCCN3CCOCC3)c3ccccc23)cc1 [doramapimod]
Procedure, shortened: as §1

ispinesib = compound: Cc1ccc(C(=O)N(CCCN)[C@@H](c2nc3cc(Cl)ccc3c(=O)n2Cc2ccccc2)C(C)C)cc1 [ispinesib]
Procedure, shortened: as §1

Measured: log2 fold change

SMARCAD1 isoform 2 (UniProt Q9H4L7)
inactive: [1] 0.029 | crizotinib -0.112 | [2] 0.088 | [3] -0.054 | duvelisib 0.081 | gandotinib -0.042 | tozasertib 0.059 | [4] 0.15 | doramapimod -0.058 | ispinesib 0

TATDN2 (UniProt Q93075)
UniProt Q93075, sequence (Q93075 whole entry, looked up): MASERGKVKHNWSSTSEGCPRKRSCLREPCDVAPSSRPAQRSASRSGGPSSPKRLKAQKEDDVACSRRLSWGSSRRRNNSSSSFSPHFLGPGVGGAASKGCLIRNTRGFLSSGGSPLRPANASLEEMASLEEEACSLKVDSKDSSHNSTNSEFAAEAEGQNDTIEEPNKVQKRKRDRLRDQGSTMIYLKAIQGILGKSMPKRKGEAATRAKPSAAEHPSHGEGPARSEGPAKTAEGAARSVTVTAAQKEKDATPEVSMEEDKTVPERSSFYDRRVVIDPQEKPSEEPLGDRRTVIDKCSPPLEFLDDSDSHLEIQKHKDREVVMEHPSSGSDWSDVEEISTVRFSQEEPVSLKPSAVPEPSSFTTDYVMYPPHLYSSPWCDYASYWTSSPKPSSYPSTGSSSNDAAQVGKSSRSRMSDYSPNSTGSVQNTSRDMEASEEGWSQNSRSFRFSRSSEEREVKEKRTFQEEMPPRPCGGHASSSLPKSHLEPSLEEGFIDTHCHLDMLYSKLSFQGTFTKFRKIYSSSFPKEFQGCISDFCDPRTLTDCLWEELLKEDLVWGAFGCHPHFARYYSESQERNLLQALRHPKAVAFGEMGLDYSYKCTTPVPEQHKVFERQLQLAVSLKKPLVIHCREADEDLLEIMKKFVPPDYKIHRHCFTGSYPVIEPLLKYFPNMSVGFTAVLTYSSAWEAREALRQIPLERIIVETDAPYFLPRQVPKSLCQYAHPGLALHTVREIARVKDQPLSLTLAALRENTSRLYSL
inactive: [1] 0.002 | crizotinib -0.061 | [2] 0.028 | [3] 0.078 | duvelisib 0.019 | gandotinib 0.106 | tozasertib 0.136 | [4] 0.045 | doramapimod 0.063

SP3 (UniProt Q02447)
inactive: [1] -0.005 | crizotinib 0.013 | [2] -0.071 | [3] 0.123 | duvelisib 0.031 | gandotinib 0.086 | tozasertib 0.032 | [4] 0 | doramapimod 0.089 | ispinesib -0.046

SNX2 (UniProt O60749)
inactive: [1] -0.034 | crizotinib -0.223 | [2] 0.006 | [3] -0.039 | duvelisib -0.107 | gandotinib -0.216 | tozasertib -0.102 | [4] 0.041 | doramapimod -0.014 | ispinesib -0.184

SUGP1 (UniProt Q8IWZ8)
inactive: [1] 0.021 | crizotinib -0.001 | [2] 0.015 | [3] -0.064 | duvelisib -0.024 | gandotinib -0.077 | tozasertib 0.042 | [4] 0.09 | doramapimod -0.033 | ispinesib 0.019

TECR (UniProt Q9NZ01)
UniProt Q9NZ01, sequence (Q9NZ01 whole entry, looked up): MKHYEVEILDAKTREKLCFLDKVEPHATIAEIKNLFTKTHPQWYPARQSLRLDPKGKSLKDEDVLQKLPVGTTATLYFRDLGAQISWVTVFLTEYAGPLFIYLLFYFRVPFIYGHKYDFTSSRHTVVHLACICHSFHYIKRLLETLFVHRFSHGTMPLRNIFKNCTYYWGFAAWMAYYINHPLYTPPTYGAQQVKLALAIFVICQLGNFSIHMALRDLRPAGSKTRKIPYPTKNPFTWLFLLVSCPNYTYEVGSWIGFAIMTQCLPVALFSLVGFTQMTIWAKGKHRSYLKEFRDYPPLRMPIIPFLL
inactive: [1] -0.002 | crizotinib -0.247 | [2] 0.054 | [3] 0.045 | duvelisib 0.05 | tozasertib -0.031 | [4] 0.044 | doramapimod -0.095
active: gandotinib -0.344 | ispinesib -0.501

TBC1D24 (UniProt Q9ULP9)
UniProt Q9ULP9, sequence (Q9ULP9 whole entry, looked up): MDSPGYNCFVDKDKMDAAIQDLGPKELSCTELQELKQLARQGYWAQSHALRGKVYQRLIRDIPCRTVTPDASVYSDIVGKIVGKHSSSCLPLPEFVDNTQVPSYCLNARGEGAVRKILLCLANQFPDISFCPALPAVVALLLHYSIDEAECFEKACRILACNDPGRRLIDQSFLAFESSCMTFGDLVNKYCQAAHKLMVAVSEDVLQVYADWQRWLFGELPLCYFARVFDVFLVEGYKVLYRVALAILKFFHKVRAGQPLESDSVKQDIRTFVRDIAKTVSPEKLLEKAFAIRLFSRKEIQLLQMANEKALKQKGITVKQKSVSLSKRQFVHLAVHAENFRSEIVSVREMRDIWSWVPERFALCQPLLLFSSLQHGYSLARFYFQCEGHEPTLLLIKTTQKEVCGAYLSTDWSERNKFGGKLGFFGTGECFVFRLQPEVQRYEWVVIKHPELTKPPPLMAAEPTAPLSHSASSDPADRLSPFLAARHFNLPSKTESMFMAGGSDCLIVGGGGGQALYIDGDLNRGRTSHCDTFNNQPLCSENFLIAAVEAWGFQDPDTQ
inactive: [1] 0.018 | crizotinib -0.235 | [2] 0.08 | [3] -0.014 | duvelisib 0.04 | gandotinib -0.361 | tozasertib -0.119 | [4] 0.073 | doramapimod 0.061 | ispinesib -0.218

SLIRP (UniProt Q9GZT3)
inactive: [1] -0.046 | crizotinib -0.267 | [2] -0.202 | [3] 0.058 | duvelisib 0.029 | gandotinib 0.162 | tozasertib -0.075 | [4] 0.146 | doramapimod -0.045 | ispinesib -0.149

TCERG1 (UniProt O14776)
inactive: [1] 0.079 | crizotinib 0.073 | [2] 0.125 | [3] -0.063 | duvelisib 0.138 | gandotinib -0.057 | tozasertib 0.112 | [4] 0.179 | doramapimod -0.079 | ispinesib 0.015

STARD7 (UniProt Q9NQZ5)
UniProt Q9NQZ5, sequence (Q9NQZ5 whole entry, looked up): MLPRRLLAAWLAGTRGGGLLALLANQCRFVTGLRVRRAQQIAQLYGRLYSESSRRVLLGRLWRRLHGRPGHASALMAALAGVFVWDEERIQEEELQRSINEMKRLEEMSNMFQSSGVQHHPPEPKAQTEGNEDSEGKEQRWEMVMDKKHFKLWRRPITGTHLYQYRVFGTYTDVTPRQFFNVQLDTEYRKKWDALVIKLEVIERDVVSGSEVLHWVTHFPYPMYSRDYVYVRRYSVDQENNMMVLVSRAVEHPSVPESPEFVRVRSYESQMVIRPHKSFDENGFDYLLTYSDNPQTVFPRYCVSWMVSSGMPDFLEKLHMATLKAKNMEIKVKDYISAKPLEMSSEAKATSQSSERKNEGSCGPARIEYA
inactive: [1] 0.023 | crizotinib -0.051 | [2] 0.045 | [3] -0.114 | duvelisib 0.034 | gandotinib -0.168 | tozasertib -0.024 | [4] 0.023 | doramapimod 0.021 | ispinesib -0.01

SPG21 (UniProt Q9NZD8)
inactive: [1] 0.077 | crizotinib -0.24 | [2] 0.053 | [3] 0.013 | duvelisib 0.003 | gandotinib 0 | tozasertib 0.026 | [4] 0.052 | doramapimod 0.091 | ispinesib -0.093

SMAD2 (UniProt Q15796)
inactive: [1] 0.132 | crizotinib 0.255 | [2] -0.015 | [3] 0.012 | duvelisib 0.038 | gandotinib 0.045 | tozasertib 0.086 | [4] 0.071 | doramapimod -0.04 | ispinesib -0.019

TIMM10 (UniProt P62072)
inactive: [1] -0.035 | crizotinib 0.051 | [2] 0.099 | [3] -0.006 | duvelisib 0.105 | gandotinib 0.052 | tozasertib 0.053 | [4] 0.027 | doramapimod 0.021 | ispinesib 0.103

SUPT5H (UniProt O00267)
inactive: [1] 0.057 | crizotinib 0.049 | [2] 0.129 | [3] -0.057 | duvelisib 0.084 | gandotinib -0.043 | tozasertib 0 | [4] 0.079 | doramapimod -0.043 | ispinesib 0.02

SPAG9 (UniProt O60271)
inactive: [1] 0.046 | crizotinib -0.056 | [2] -0.002 | [3] 0.065 | duvelisib -0.017 | gandotinib -0.034 | tozasertib 0.049 | [4] 0.012 | doramapimod 0.023 | ispinesib -0.188

SUOX (UniProt P51687)
inactive: [1] 0.016 | crizotinib 0.076 | [2] 0.098 | [3] 0.001 | duvelisib -0.026 | gandotinib 0.063 | tozasertib 0.003 | [4] -0.075 | doramapimod -0.338 | ispinesib -0.034

SRFBP1 (UniProt Q8NEF9)
inactive: [1] -0.053 | crizotinib -0.029 | [2] -0.21 | [3] 0.061 | duvelisib -0.039 | gandotinib 0.083 | tozasertib 0.055 | [4] -0.028 | doramapimod 0.007 | ispinesib -0.055

SURF1 (UniProt Q15526)
inactive: [1] -0.001 | crizotinib -0.008 | [2] 0.043 | [3] -0.013 | duvelisib 0 | gandotinib -0.066 | tozasertib 0.016 | [4] 0.032 | doramapimod 0.01 | ispinesib -0.181

SYF2 (UniProt O95926)
UniProt O95926, sequence (O95926 whole entry, looked up): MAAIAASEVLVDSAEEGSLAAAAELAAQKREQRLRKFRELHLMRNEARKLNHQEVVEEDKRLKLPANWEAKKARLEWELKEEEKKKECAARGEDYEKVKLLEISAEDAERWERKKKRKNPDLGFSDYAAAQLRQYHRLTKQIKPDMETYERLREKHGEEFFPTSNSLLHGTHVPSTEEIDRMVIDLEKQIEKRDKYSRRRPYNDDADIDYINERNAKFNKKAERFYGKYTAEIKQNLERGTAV
inactive: [1] -0.147 | crizotinib 0.206 | [2] -0.031 | [3] 0.157 | duvelisib -0.039 | gandotinib 0.11 | tozasertib -0.113 | [4] -0.078 | doramapimod 0.022 | ispinesib -0.079

STIM1 (UniProt Q13586)
inactive: [1] 0.015 | crizotinib -0.07 | [2] 0.087 | [3] -0.028 | duvelisib 0.014 | gandotinib -0.008 | tozasertib -0.018 | [4] 0.057 | doramapimod 0.011 | ispinesib -0.233

SPAST (UniProt Q9UBP0)
inactive: [1] 0.002 | crizotinib -0.074 | [2] 0.043 | [3] 0.001 | duvelisib 0.069 | gandotinib -0.025 | tozasertib -0.01 | [4] 0.15 | doramapimod -0.078 | ispinesib -0.001

ST3GAL2 (UniProt Q16842)
inactive: [1] 0.096 | crizotinib -0.288 | [2] -0.017 | [3] 0.006 | duvelisib 0.035 | gandotinib 0.127 | tozasertib 0.024 | [4] 0.033 | doramapimod 0 | ispinesib -0.096

TFB2M (UniProt Q9H5Q4)
inactive: [1] -0.013 | crizotinib -0.06 | [2] 0.096 | [3] 0.025 | duvelisib 0.049 | gandotinib -0.19 | tozasertib 0.013 | [4] 0.033 | doramapimod -0.024 | ispinesib -0.044

SPG11 (UniProt Q96JI7)
inactive: [1] 0 | crizotinib 0.058 | [2] -0.282 | [3] 0.619 | duvelisib -0.397 | gandotinib 0.173 | tozasertib -0.255 | [4] 0 | doramapimod -0.01 | ispinesib -0.328

TM9SF4 (UniProt Q92544)
inactive: [1] -0.029 | crizotinib -0.141 | [2] 0.036 | [3] 0.04 | duvelisib -0.015 | gandotinib -0.189 | tozasertib 0.006 | [4] 0.044 | doramapimod 0.034 | ispinesib -0.143

SRSF4 (UniProt Q08170)
inactive: [1] -0.055 | crizotinib 0.011 | [2] -0.248 | [3] 0 | duvelisib -0.064 | gandotinib 0.077 | tozasertib 0.071 | [4] 0.031 | doramapimod 0.073 | ispinesib -0.021

SMAP (UniProt O00193)
UniProt O00193, sequence (O00193 whole entry, looked up): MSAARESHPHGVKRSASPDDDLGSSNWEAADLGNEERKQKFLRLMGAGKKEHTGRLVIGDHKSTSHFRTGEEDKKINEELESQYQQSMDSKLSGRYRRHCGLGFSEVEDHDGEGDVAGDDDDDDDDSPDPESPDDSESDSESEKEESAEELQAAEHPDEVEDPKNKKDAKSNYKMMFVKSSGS
inactive: [1] 0.004 | crizotinib -0.06 | [2] -0.01 | [3] -0.082 | duvelisib 0.017 | gandotinib -0.032 | tozasertib 0 | [4] -0.03 | doramapimod 0.023 | ispinesib -0.015

SNUPN (UniProt O95149)
UniProt O95149, sequence (O95149 whole entry, looked up): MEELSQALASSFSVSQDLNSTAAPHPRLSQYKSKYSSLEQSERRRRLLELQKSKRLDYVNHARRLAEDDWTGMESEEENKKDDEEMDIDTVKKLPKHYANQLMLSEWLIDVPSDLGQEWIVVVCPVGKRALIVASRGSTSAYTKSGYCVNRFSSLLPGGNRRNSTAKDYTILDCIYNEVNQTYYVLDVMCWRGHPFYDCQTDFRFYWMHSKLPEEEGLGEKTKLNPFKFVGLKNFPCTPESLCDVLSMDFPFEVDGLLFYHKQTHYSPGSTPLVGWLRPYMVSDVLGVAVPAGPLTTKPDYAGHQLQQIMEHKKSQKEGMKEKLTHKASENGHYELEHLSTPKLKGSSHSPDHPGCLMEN
inactive: [1] 0.019 | crizotinib -0.187 | [2] 0.045 | [3] -0.007 | duvelisib -0.001 | gandotinib -0.074 | tozasertib 0.017 | [4] -0.014 | doramapimod -0.007 | ispinesib 0.029

THADA (UniProt Q6YHU6)
UniProt Q6YHU6, sequence (Q6YHU6 whole entry, looked up): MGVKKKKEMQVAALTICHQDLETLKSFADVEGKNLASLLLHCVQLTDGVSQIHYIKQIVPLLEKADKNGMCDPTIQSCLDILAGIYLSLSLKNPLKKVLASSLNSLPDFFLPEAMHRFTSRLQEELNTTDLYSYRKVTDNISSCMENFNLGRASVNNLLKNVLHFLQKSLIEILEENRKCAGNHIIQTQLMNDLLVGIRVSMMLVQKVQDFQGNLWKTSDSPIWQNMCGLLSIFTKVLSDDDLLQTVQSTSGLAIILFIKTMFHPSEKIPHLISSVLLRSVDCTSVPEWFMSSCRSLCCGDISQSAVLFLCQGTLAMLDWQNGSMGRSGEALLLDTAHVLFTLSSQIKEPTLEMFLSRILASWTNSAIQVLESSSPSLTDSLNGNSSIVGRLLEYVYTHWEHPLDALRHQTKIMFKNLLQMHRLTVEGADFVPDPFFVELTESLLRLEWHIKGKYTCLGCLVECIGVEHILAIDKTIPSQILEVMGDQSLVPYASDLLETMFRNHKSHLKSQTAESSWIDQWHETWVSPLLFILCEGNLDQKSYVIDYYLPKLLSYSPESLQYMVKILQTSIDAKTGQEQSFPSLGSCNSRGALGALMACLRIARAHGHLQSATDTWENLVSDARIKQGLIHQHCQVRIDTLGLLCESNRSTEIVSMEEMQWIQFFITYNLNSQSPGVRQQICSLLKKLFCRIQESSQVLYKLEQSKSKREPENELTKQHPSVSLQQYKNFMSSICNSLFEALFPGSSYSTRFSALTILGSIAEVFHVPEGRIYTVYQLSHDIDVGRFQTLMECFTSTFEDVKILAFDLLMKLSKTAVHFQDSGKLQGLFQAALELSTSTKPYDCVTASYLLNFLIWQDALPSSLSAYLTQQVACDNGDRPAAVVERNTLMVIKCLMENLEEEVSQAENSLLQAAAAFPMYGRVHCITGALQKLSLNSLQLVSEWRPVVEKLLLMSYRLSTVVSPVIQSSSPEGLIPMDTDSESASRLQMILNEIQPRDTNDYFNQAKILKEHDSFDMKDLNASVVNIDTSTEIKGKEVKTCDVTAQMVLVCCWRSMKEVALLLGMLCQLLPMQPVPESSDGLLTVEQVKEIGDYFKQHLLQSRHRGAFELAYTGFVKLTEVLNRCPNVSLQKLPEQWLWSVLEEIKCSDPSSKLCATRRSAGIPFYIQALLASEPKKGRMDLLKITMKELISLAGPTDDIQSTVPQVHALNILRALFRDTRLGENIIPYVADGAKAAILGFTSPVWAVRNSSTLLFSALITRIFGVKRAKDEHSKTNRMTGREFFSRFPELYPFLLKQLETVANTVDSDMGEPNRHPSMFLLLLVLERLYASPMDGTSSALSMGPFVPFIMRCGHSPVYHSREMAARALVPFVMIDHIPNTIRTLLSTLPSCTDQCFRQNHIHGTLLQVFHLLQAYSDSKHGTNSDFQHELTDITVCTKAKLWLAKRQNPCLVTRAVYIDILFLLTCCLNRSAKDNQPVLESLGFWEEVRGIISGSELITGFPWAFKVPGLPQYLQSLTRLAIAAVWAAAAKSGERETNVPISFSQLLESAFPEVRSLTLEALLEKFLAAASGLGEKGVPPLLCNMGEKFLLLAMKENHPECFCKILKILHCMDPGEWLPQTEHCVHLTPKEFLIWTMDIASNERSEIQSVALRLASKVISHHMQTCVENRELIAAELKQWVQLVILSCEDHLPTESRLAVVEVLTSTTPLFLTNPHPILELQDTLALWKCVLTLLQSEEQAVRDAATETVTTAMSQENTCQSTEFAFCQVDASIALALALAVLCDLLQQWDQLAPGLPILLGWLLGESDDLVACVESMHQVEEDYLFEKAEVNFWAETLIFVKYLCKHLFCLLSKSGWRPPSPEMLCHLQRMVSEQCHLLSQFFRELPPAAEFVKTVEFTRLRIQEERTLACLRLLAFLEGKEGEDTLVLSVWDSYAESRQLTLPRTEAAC
active: gandotinib -0.239
inactive: [1] 0.01 | crizotinib -0.168 | [2] 0.05 | [3] 0.018 | duvelisib 0.046 | tozasertib -0.052 | [4] 0.083 | doramapimod 0.001 | ispinesib -0.133

SSR3 isoform 2 (UniProt Q9UNL2)
UniProt Q9UNL2, sequence (Q9UNL2 whole entry, looked up): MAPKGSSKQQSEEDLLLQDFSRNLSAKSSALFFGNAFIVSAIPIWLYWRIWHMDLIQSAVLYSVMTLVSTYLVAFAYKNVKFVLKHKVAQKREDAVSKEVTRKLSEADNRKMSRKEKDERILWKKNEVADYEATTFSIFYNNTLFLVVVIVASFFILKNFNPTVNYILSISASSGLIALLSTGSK
inactive: [1] 0.021 | crizotinib -0.043 | [2] 0.05 | duvelisib 0.012 | gandotinib 0.281 | tozasertib 0.003 | [4] -0.038 | doramapimod 0.034 | ispinesib 0.021
active: [3] -0.458
